Screening results from PubChem.
The full list was thinned out, with hits kept by preference.
nsP2pro inh – blocks chikungunya virus nsP2 protease peptide cleavage. Q8JUX6. AID 1964107. 31,000 compounds, 1.1% hits. FRET peptide cleavage, nsP2pro, fluorescence 1 h. Potency, µM (series often up to 24.9 µM), usual class: inhibitors; note: nearly all actives have a fitted effect of over 60% in size
Target sequence (Q8JUX6 whole entry, looked up): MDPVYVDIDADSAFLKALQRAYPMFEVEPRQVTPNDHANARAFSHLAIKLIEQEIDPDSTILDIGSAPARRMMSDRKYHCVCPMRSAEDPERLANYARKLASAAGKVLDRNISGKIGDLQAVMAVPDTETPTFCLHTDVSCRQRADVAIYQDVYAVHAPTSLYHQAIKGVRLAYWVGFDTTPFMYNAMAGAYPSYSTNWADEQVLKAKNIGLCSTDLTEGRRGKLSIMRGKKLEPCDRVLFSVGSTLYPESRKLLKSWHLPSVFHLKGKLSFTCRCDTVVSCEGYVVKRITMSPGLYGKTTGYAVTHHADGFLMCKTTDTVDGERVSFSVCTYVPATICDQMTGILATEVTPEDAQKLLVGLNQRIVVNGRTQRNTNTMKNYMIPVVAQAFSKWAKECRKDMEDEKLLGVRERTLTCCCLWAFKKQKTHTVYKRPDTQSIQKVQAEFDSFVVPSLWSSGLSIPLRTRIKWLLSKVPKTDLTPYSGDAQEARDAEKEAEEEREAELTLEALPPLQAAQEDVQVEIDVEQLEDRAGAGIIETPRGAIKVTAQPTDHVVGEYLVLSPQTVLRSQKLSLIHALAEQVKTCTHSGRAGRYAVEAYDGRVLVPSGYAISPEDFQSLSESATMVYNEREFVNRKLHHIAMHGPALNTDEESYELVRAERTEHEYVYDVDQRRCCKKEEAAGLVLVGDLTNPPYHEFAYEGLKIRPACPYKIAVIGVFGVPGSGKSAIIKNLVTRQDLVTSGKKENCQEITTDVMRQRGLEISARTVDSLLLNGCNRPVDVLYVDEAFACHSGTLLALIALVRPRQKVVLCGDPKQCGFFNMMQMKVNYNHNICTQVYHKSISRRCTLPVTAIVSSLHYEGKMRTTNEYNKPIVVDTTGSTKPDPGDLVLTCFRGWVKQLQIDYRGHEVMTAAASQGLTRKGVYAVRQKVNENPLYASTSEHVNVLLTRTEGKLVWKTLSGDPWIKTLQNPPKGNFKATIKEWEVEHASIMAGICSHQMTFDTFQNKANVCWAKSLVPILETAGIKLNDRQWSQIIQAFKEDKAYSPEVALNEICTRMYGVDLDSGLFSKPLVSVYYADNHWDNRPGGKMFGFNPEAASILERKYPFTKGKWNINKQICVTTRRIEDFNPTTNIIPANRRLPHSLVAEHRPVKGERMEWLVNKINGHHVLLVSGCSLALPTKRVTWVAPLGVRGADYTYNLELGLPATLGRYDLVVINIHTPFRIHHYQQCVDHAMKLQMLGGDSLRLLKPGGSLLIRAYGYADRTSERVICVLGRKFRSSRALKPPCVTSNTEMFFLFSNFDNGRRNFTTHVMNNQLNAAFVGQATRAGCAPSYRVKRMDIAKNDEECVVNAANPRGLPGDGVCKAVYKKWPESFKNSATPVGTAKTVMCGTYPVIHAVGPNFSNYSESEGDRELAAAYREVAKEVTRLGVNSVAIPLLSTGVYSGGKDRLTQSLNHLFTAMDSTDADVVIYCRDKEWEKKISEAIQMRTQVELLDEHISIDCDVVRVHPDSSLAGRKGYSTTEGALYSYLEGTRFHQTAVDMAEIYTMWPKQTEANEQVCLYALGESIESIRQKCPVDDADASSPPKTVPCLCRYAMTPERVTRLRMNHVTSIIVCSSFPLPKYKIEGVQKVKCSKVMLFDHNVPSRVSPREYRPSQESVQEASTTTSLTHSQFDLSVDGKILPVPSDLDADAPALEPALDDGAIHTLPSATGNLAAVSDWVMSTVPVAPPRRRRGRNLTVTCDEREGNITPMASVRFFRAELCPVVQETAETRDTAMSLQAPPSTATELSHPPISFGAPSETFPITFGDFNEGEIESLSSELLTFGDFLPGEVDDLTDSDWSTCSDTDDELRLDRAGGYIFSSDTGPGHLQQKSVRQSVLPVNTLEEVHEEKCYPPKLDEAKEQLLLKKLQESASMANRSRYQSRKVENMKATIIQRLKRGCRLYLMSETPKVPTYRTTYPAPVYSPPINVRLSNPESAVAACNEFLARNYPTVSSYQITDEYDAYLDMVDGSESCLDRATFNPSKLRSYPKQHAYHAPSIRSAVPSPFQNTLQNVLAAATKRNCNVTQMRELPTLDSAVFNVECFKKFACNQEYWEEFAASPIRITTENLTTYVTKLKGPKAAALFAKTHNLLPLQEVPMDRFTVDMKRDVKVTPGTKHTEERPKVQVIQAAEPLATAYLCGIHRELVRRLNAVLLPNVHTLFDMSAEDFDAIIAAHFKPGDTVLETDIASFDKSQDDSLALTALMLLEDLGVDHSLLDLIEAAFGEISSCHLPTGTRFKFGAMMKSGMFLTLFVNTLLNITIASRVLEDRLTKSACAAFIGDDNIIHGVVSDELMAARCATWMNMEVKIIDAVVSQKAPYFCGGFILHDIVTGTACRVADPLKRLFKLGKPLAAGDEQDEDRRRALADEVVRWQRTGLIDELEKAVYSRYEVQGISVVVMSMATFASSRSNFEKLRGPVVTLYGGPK
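FRET cleavage of 2.5 uM peptide 2 by 150 nM CHIKV protease domain at pH 8.0 (Tris, Tween 20). Compounds at 7 concentrations (up to 25 uM) preincubated 15 min. Fluorescence read after 1 h at room temperature.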
CHIKV nsP2 cell – cell-based CHIKV nsP2 protease inhibition, secondary; shares compounds with nsP2pro inh; 450 compounds, 10% hits; cell-based CHIKV nsP2 protease reporter assay; Potency, µM (top dose mostly 51.1 µM), most hits filed as inhibitors; note: nearly all actives have a fitted effect of over 70% in size
CHIKV NSP2 FL – full-length CHIKV NSP2 protease inhibition, selectivity; shares compounds with nsP2pro inh; Potency, µM (doses to about 50.7 µM), usual class: inhibitors; AID 1964101; Full-length CHIKV NSP2 protease enzymatic counterscreen; 410 compounds, 39% hits; note: nearly all actives have a fitted effect of over 65% in size
Furin counter – inhibits human furin in a CHIKV nsP2 protease selectivity counterscreen; Potency, µM (top dose mostly 50.6 µM), usual class: inhibitors; 410 compounds, 6% hits; Recombinant human furin enzymatic counterscreen, fluorogenic substrate; shares compounds with nsP2pro inh; AID 1964102
NS23 peptide cs – nsP2pro inhibition on native NS2/3 peptide substrate | 410 compounds, 34% hits | Purified CHIKV nsP2 protease, endogenous NS2/3 peptide cleavage | shares compounds with nsP2pro inh | Potency, µM (series often up to 51 µM), hits mostly inhibitors; note: nearly all actives have a fitted effect of over 55% in size
Papain cs – papain protease inhibition, counterscreen for nsP2pro inhibitors. shares compounds with nsP2pro inh. purified papain protease activity, enzymatic inhibition. Potency, µM (titrated, usually from 51 µM), usual class: inhibitors. 410 compounds, 5% hits
nsP2pro conf qHTS – confirmation of CHIKV nsP2 protease inhibitors | shares compounds with nsP2pro inh | 410 compounds, 43% hits | AID 1964105 | Potency, µM (top dose mostly 25.5 µM), hits mostly inhibitors | CHIKV nsP2 protease enzymatic activity, qHTS; note: nearly all actives have a fitted effect of over 75% in size
HCV NS3 counter – HCV NS3/4A protease inhibition, counterscreen; shares compounds with nsP2pro inh; HCV NS3/4A protease biochemical counterscreen; Potency, µM (highest dose often 50.9 µM), most hits filed as inhibitors; 410 compounds, 20% hits; note: nearly all actives have a fitted effect of over 55% in size
Large screens that a line does not name were inactive (follow-up assays come after a bar, where shown). Calls come from the whole dose curve.

CCOC(=O)C1CCN(c2ccc(NCc3ccc(-c4ccc(C#N)cc4)o3)cc2)CC1	nsP2pro inh 4.5µM | CHIKV nsP2 cell 21µM | CHIKV NSP2 FL inconclusive | Furin counter inactive | NS23 peptide cs inconclusive | Papain cs inactive | nsP2pro conf qHTS inactive | HCV NS3 counter 3.7µM
Cc1ccc(S(=O)(=O)Nc2cnccc2C(=O)Nc2nc(-c3cc4ccccc4o3)cs2)cc1	none
Cc1oc2c(cc(NS(=O)(=O)c3ccc(C(C)C)cc3)c3ccccc32)c1C(=O)OCc1ccccc1	none
N#Cc1c(-c2cc(C(F)(F)F)cc(C(F)(F)F)c2)no[n+]1[O-]	none
CNS(=O)(=O)Cc1ccc2[nH]cc(CCN(C)C)c2c1	none
CCC(=O)NC[C@@H]1C[C@H]1c1cccc2c1CCO2	none
COc1ccc(CCNC(=O)C(C)C2CCOCC2)cc1OC (stereo unspecified)	none
CC(C)(C)OC(=O)N1CCN(c2ccc(NCc3ncc(-c4ccc(C#N)cc4)o3)cc2)CC1	none
CCOc1ccc(NC(=O)c2cnc(N3CCCCC3)c3ccccc23)cc1	none
N#Cc1cccc([C@@H](NCC2CC2)c2ccc(F)c(NC(=O)c3cc(C(F)(F)F)nn3-c3cccc(CN)c3)c2)c1	none
O=C(O)c1ccc(-n2cccc2/C=C2\SC(=O)N(Cc3cccc(Cl)c3)C2=O)cc1	none
COc1ccc(-c2ccc3nc(-c4cc(F)cc(F)c4F)oc3c2)c(OC)c1OC	none
O=C(NC[C@@H]1CN(c2ccc(N3CCOCC3=O)cc2)C(=O)O1)c1ccc(Cl)s1	none
COC(=O)c1nc(C(F)(F)F)n2c1CN(C(=O)C[C@H](N)Cc1cc(F)c(F)cc1F)CC2	none
CCCCCCCCCCCCCCCCCC(=O)O	nsP2pro inh inconclusive | CHIKV nsP2 cell inactive | CHIKV NSP2 FL 3.7µM | Furin counter inactive | NS23 peptide cs inactive | Papain cs 21µM | nsP2pro conf qHTS 4µM | HCV NS3 counter inactive
COc1cc(C)c2c(c1C)C[C@H](C(C)C(=O)NCc1ccco1)CC2 (stereo partly specified)	nsP2pro inh 7.9µM | CHIKV nsP2 cell inactive
CCOC(=O)[C@H](CCc1ccccc1)N[C@@H](C)C(=O)N1CCC[C@H]1C(=O)O	none
O=C(O)CSc1cc(NS(=O)(=O)c2ccc(Br)cc2)c2ccccc2c1O	nsP2pro inh 1µM | CHIKV nsP2 cell inconclusive | CHIKV NSP2 FL 4.1µM | Furin counter inactive | NS23 peptide cs 1.8µM | Papain cs 18µM | nsP2pro conf qHTS 0.8µM | HCV NS3 counter inconclusive
COc1cccc(CN2CCOCCNC(=O)CC2)c1	none
CC(=O)N1c2nc(-c3ccco3)nn2C2(CCCCC2)[C@@H]2CCCC[C@@H]21	none
Cc1n[nH]c(C)c1CNc1cc(C2CC(O)C2)ncn1 (stereo unspecified)	none
COc1ccc2c(c1)C=C1Cn3c-2c(C2CCCCC2)c2ccc(cc23)C(=O)NS(=O)(=O)N(C)CCOCCN(C)C1=O	none
c1ccc(-c2nc(C3CC3)no2)c(OC2CCNC2)c1 (stereo unspecified)	none
Cc1ccc(CNCc2cccn2-c2nnc(N3CCCC3)s2)cc1	none
CN(C)c1nc(NC2CCC(NCCc3ccc(Br)cc3OC(F)(F)F)CC2)nc2ccccc12 (stereo unspecified)	none
COc1ccc(CC(=O)N2CCC(c3n[nH]c(=O)n3Cc3ccc(F)cc3)CC2)cc1	none
Cc1cc(OCCN(C)C)c(C)c2c1CC[C@@H]([C@H](C)C(=O)NCc1cccs1)C2	none
O=C(Nc1ccc(Cl)c(S(=O)(=O)N2CCOCC2)c1)c1ccccc1	none
O=C(C[C@@H]1CCNC[C@@H]1Cc1cc(CSc2ccccc2)on1)N1CCN(c2ccccc2)CC1	none
CCCCC(=O)O	none
COc1cccc(CN[C@H]2[C@H](O)[C@H](O)C[C@@H]2c2ccc(N3CCOCC3)nc2)c1	none
C/C=C/c1ccc(O)c(OC)c1	nsP2pro inh inconclusive | CHIKV nsP2 cell inactive | CHIKV NSP2 FL 18.3µM | Furin counter inactive | NS23 peptide cs inconclusive | Papain cs inactive | nsP2pro conf qHTS 5.04µM | HCV NS3 counter inconclusive
CC1(C)O[C@H]2CC(=O)OC[C@@]23C1=C(O)C(=O)[C@]1(C)C3CC[C@@]2(C)[C@H](c3ccoc3)OC(=O)[C@H]3O[C@]321 (stereo partly specified)	nsP2pro inh inconclusive | CHIKV nsP2 cell inactive | CHIKV NSP2 FL inactive | Furin counter inactive | NS23 peptide cs inactive | Papain cs inactive | nsP2pro conf qHTS inactive | HCV NS3 counter inconclusive
CN1CCC(C(=O)c2cccc(NC(=O)c3c(F)cc(F)cc3F)n2)CC1	none
C[C@@H]1NC(=O)[C@@H]2CCCN2C(=O)[C@H](CC(N)=O)NC(=O)[C@@H]2CSSC[C@H](N)C(=O)N[C@H]3CSSC[C@H](NC1=O)C(=O)N[C@@H]([C@@H](C)O)C(=O)NCC(=O)N[C@H](C(=O)N[C@@H](Cc1ccc(O)cc1)C(=O)O)CSSC[C@H](NC(=O)[C@H](Cc1ccc(O)cc1)NC(=O)[C@H](CCC(=O)O)NC3=O)C(=O)N2	none
N#CC1=C2SCN(C3CCCCC3)CN2C(=O)CC1c1ccc(Br)cc1 (stereo unspecified)	none
Cc1ccc(-c2cc(C(=O)Nc3ccc(S(=O)(=O)NCc4nccs4)cc3)c3ccccc3n2)cc1C	none
C=C(C)CNc1ccc(C(C)C(=O)O)cc1 (stereo unspecified)	nsP2pro inh 8.8µM | CHIKV nsP2 cell inactive | CHIKV NSP2 FL inactive | Furin counter inactive | NS23 peptide cs inactive | Papain cs inactive | nsP2pro conf qHTS inactive | HCV NS3 counter inactive
CC(=O)O[C@@H]1CC2C(C)(C)C(=O)C=C[C@]2(C)C2CC[C@@]3(C)[C@H](c4ccoc4)OC(=O)[C@H]4O[C@]43[C@@]21C (stereo partly specified)	nsP2pro inh inconclusive | CHIKV nsP2 cell inactive | CHIKV NSP2 FL inconclusive | Furin counter inactive | NS23 peptide cs inactive | Papain cs inconclusive | nsP2pro conf qHTS inconclusive | HCV NS3 counter inactive
COc1ccc2nc(-c3cccc(OCc4ccccc4)c3)sc2c1	none
CC1(C)OC(=O)CC(O)C2(C)C1CC(=O)C1(C)C2C(O)CC2(C)C(c3ccoc3)OC(=O)C3OC321 (stereo unspecified)	nsP2pro inh inconclusive | CHIKV nsP2 cell inactive | CHIKV NSP2 FL inactive | Furin counter inactive | NS23 peptide cs inactive | Papain cs inactive | nsP2pro conf qHTS inactive | HCV NS3 counter inactive
CC(C)n1cc(-c2ccc(Oc3ccccc3)cc2)c2c(N)ncnc21	none
